# Results published in PubChem BioAssay AID504882 (Broad Institute, 2011).
# About 290 (24%) of roughly 1,200 compounds were called active. Inconclusive results (about 9%) are left out. No rule for the calls is given here. The list is a sample of the results. A call without a number means that no potency is given here. Potency and affinity values are given separately.
# Assay: cytotoxicity in EBV lymphoblastoid cells, dose response, cytotoxicity control, cell-based, plate reader, cherry-picks, set 2 (AID 504882)
# Settings: EBV lymphoblastoid cells (LCL) viability; series mostly up to 19.5 µM
row,SMILES,outcome
1,O=C(O)c1cccc(Nc2ccnc(Nc3cccc(C(=O)O)c3)n2)c1,inactive
2,COc1ccc(Nc2oc(COc3ccccc3OC)nc2C#N)cc1,inactive
3,Cc1ccc(/C=C/C(=O)C2C(=O)c3ccccc3C2=O)cc1,inactive
4,COc1ccc(-c2nc(CS(=O)CC(=O)NCc3ccc(Cl)cc3)c(C)o2)cc1 (centres undefined),inactive
5,O=C(NCc1ccccc1)c1cccc(COc2ccc3c(c2)CCC3)c1,inactive
6,CC(C)Oc1ccc(C2CC(=O)NC2=O)cc1 (centres undefined),inactive
7,CCCCCc1ccc(-c2ccc(/C=C/C(=O)O)cc2)nc1,inactive
8,C(=N\Nc1ccc2ccccc2n1)/c1ccc2c(c1)OCO2,inactive
9,O=C(NCCOc1ccccc1)c1ccc2c(c1)OCO2,inactive
10,COc1ccc(/C=C2\SC(=O)N(CCCC(=O)Nc3ccc(C(=O)O)cc3)C2=O)cc1,inactive
11,Cc1cc(NC(=O)c2ccc(C)s2)n(-c2nc3ccccc3[nH]2)n1,inactive
12,N=c1c(-c2nc3ccccc3[nH]2)cc(C(=O)c2cccs2)nn1-c1ccccc1,inactive
13,CSc1ccccc1C(=O)N1CCC2(CC1)CC(=O)c1ccccc1O2,inactive
14,CS(=O)(=O)Nc1ccc(C2=NN(S(C)(=O)=O)C(c3ccccc3)C2)cc1 (centres undefined),inactive
15,Cc1cccc(NC(=O)Nc2c(C)n(C)n(-c3ccccc3)c2=O)c1C,inactive
16,CCc1ccccc1NC(=O)COC(=O)c1c(C)nsc1NC,inactive
17,CCc1ccc(/C=C2\SC(=S)N(CCCC(=O)Nc3ccccn3)C2=O)cc1,inactive
18,CCN1CCN(Cc2ccc(NC(=O)c3ccc(C)c(NC(=O)c4ccno4)c3)cc2C(F)(F)F)CC1,inactive
19,CCN1CCN(Cc2ccc(NC(=O)c3ccc(C)c(NC(=O)c4nccn4C)c3)cc2C(F)(F)F)CC1,inactive
20,COC(=O)C(NS(=O)(=O)c1ccc(N2CCCC2=O)cc1)c1ccccc1 (centres undefined),inactive
21,CC(=NNC(=S)N1CCCCCC1)c1cccc2cccnc12,inactive
22,O=C(CSc1nnc(-c2cccc(S(=O)(=O)N3CCOCC3)c2)n1C1CCCCCC1)NCc1ccccc1,inactive
23,N#CC(C#N)c1ccnc2ccccc12,inactive
24,CC(CCc1ccco1)N(C)S(=O)(=O)c1csc(C(N)=O)c1 (centres undefined),inactive
25,CC1CCCN(C(=O)COC(=O)c2n[nH]c3ccccc23)C1 (centres undefined),inactive
26,CCN(C(=O)c1cccc(NC(=O)c2ccccc2)c1)C1CCCCC1,inactive

row,SMILES,outcome
1,Brc1cccc(CSc2nnc(-c3ccncc3)o2)c1,inactive
2,O=c1oc2ccccc2c(O)c1/C=N/c1ccccn1,inactive
3,CCc1nn2cc(-c3ccccc3)nc2s1,inactive
4,O=C(NCC1CCOCC1)c1ccc(OC2CCN(Cc3ccccn3)CC2)cc1,inactive
5,Cc1ccc(C(=O)Nc2cccc(C(F)(F)F)c2)cc1NC(=O)c1ccno1,inactive
6,COc1cnc(-c2ccccn2)nc1Sc1ccccc1Cl,inactive
7,CCOc1ccc(NC(=O)CCc2nnc3ccc(N4CCC5(CC4)OCCO5)nn23)cc1,inactive
8,C[C@H](CO)N1C[C@H](C)[C@@H](CN(C)C(=O)NC2CCCCC2)Oc2c(NS(=O)(=O)c3cn(C)cn3)cccc2C1=O,inactive
9,CC1=CC(=NOC(=O)/C=C/c2ccccc2)C=C(C)C1=O,inactive
10,CCc1ccccc1N(CC(=O)NCc1ccco1)C(=O)c1snc(C(N)=O)c1N,inactive
11,Cc1ccc(C(=O)Nc2cccc(C(=O)N/N=C/c3ccccc3F)c2)cc1,inactive
12,Oc1cccc(/C=N/NC(=S)NCCN2CCOCC2)c1O,inactive
13,Cc1ccc(S(=O)(=O)N2c3ccccc3-c3c(ssc3=S)C2(C)C)cc1,inactive
14,Cc1ccc(S(=O)(=O)N2CCN(C(=O)COC(=O)COc3ccc(Cl)cc3)CC2)c(C)c1,inactive
15,O=C(Nc1nnc(N2CCCCCC2)s1)c1cc(-c2ccc(Br)cc2)on1,inactive
16,O=C(c1ccc(COc2ccccc2Cl)o1)N1CCCC1,inactive
17,Oc1c(N=NC(=S)Nc2ccccc2F)c2ccccc2n1Cc1ccc(F)cc1,inactive
18,COc1ccc(NC(=O)C2CCCN(S(=O)(=O)c3cccc4nonc34)C2)c(OC)c1 (centres undefined),inactive
19,CC1=C(CC(=O)O)c2cc(F)ccc2C1=Cc1ccc(S(C)(=O)=O)cc1,inactive
20,Cc1cc(NCCCn2ccnc2)n2ncc(-c3ccccc3)c2n1,inactive
21,CSc1nc(C)nc2c1c(=O)n(C)c(=O)n2C,inactive
22,Cc1ccc(S(=O)(=O)N2CCCCC2)cc1NC(=O)CNc1ccccc1N1CCCC1=O,inactive
23,COc1ccc(Nc2oc(COc3ccc(Cl)cc3)nc2C#N)cc1,inactive
24,COCC(=O)N1CCC(Oc2ccc(C(=O)N3C[C@H]4CC[C@H]3C4)cc2)CC1,inactive
25,O=C(CCS(=O)(=O)c1ccccc1)Nc1nccs1,inactive
26,COc1ccc(OC)c(NC(=O)COc2coc(CN3CCc4ccccc43)cc2=O)c1,inactive

row,SMILES,outcome
1,O=C(OCc1nc2ccccc2s1)[C@@H]1CCCN1S(=O)(=O)c1ccccc1F,inactive
2,Cn1cccc1/C=C1\CC(C(C)(C)C)C/C(=C\c2cccn2C)C1=O (centres undefined),inactive
3,COc1ccccc1-n1c(-c2ccccc2)n[nH]c1=S,inactive
4,CC(=O)c1ccc(-n2nnnc2SCC(=O)N2CCc3ccccc3C2)cc1,inactive
5,CCN(Cc1ccncc1)C(=O)CCc1ccccc1,inactive
6,Cn1cccc1-c1cc(C(=O)N2CCc3c([nH]c4ccccc34)C2c2ccccn2)[nH]n1 (centres undefined),inactive
7,Cc1ccc(CCNC(=O)Cc2ccc(NC3=NC4CS(=O)(=O)CC4S3)cc2)cc1 (centres undefined),inactive
8,Cn1c(=O)c2ncn(CC(=O)O)c2n(C)c1=O,inactive
9,CCOc1cc(C(=O)OC(C)C(=O)Nc2ncc(Cl)cc2Cl)ccc1OCC(=O)N1CCOCC1 (centres undefined),inactive
10,CC(=O)N1c2ccc(S(=O)(=O)N3CCC(C(=O)N4CCN(c5ccc(Cl)cc5)CC4)CC3)cc2CC1C (centres undefined),inactive
11,O=C1c2cccc3c(O)ccc(c23)C(=O)N1c1ccc(Cl)cc1,inactive
12,C/C(=N\NS(=O)(=O)c1ccc([N+](=O)[O-])cc1)c1cccs1,inactive
13,COc1cccc(-c2nc(NCc3ccccc3)c3ccccc3n2)c1O,inactive
14,COc1cccc(/C=N/Nc2ncnc(N)c2[N+](=O)[O-])c1OC,inactive
15,COc1cccc(C(=O)O/N=C(\N)c2ccccn2)c1OC,inactive
16,O=C(O)c1ccc(-n2cncn2)c([N+](=O)[O-])c1,inactive
17,O=c1c([N+](=O)[O-])cn(Cc2ccccc2)c(=O)n1Cc1ccccc1,inactive
18,COc1cc(C(c2sc3nc(C)nn3c2O)N2CCc3ccccc3C2)cc(OC)c1OC (centres undefined),inactive
19,COc1cccc(C2Nc3ccc4ccccc4c3C3=C2C(=O)CC(C)(C)C3)c1OCC(=O)O (centres undefined),inactive
20,Cc1c(C=O)c2ccccn2c1C(=O)c1ccccc1Cl,inactive
21,Clc1ccc(-c2nnc(NC3=NCCCCC3)o2)cc1,inactive
22,C[C@@H](OC(=O)c1[nH]cnc1C(=O)N1CCc2ccccc2C1)c1ccccc1,inactive
23,COc1ccc(CCNC(=O)CSC(=O)c2ccccc2)cc1OC,inactive
24,O=C(O)c1cn2c3c(ccc(Cl)c3c1=O)OCC2,inactive
25,CCCCN1C2CCCC1CC(NC(=O)C1CCCCC1)C2 (centres undefined),inactive
26,O=C(NCc1ccco1)C1CC(=O)N(c2cccc(Cl)c2)C1 (centres undefined),inactive

row,SMILES,outcome
1,O=C(COC(=O)c1ccc(S(=O)(=O)NCc2ccco2)cc1)Nc1ccc(Cl)cn1,inactive
2,COc1ccc(-n2cc(C(=O)c3ccccc3O)cn2)cc1,inactive
3,CCc1ccc(/C=C2\SC(=S)N(CCCC(=O)NC3=NCCS3)C2=O)cc1,inactive
4,COc1cccc(C(=O)N2CCN(c3nc4cc(C)cc(C)c4cc3C#N)CC2)c1,inactive
5,CCCSc1ccc([C@@H]2[C@H]3C(=O)N(C)C(=O)[C@H]3[C@]3(C(=O)OC)CCCN23)cc1OC,inactive
6,CCCn1c(C)cc(C(=O)CN2C(=O)c3ccccc3S2(=O)=O)c1C,inactive
7,CCSc1nnc(NC(=O)CSc2nnc(-c3c[nH]c4ccccc34)n2CC)s1,inactive
8,CC(=O)c1ccccc1OCC(=O)Nc1cccc(S(=O)(=O)N2CCCC2)c1,inactive
9,O=C(CCCN1C(=O)[C@H]2CC=CC[C@H]2C1=O)NCc1nc(-c2ccc(Cl)cc2)no1,inactive
10,Cc1cccc(-n2c(O)c(C=Nc3c(C)n(C)n(-c4ccccc4)c3=O)c3ccccc3c2=O)n1,inactive
11,COC(=O)C1=C(C)N(c2cc(C)cc(C)c2)/C(=C/c2ccc(O)cc2)C1=O,inactive
12,COc1cc(N)c(Cl)cc1C(=O)NC1CCN(Cc2ccccc2)CC1,inactive
13,Cc1cccc(Nc2nc(Cl)ncc2F)c1C,inactive
14,Cc1ccccc1C(=O)N1CCN(c2ccc(NC(=O)c3cccs3)cc2)CC1,inactive
15,COc1cc(OC)cc(C(=O)N[C@H](C(=O)OCC(=O)c2ccc(C)c([N+](=O)[O-])c2)C(C)C)c1,inactive
16,CCOC(=O)Oc1c(OC)cc(C(=O)O[C@@H]2C[C@@H]3CN4CCc5c([nH]c6cc(OC)ccc56)[C@H]4C[C@@H]3[C@H](C(=O)OC)[C@H]2OC)cc1OC,inactive
17,CCOC(=O)c1cc(-c2ccccc2)n(CC(=O)Nc2cccc(OC)c2)c1C,inactive
18,CCOC(=O)c1nc(NCc2ccccc2F)c2ccccc2n1,inactive
19,COCCn1c(C)cc(C(=O)COc2ccc(C)nc2[N+](=O)[O-])c1C,inactive
20,COC(=O)c1[nH]c2ccc(C)cc2c1NC(=O)NC1CCCCC1,inactive
21,CN(CC(=O)Nc1cccnc1)S(=O)(=O)c1ccc(Br)cc1,inactive
22,COc1cc(C2CC(=O)N3CN(Cc4ccccc4)CSC3=C2C#N)ccc1OCc1ccccc1 (centres undefined),inactive
23,COc1ccccc1OCc1ccc(C(=O)c2ccccc2)cc1,inactive
24,O=C(O)C1CC(=O)N(c2ccc(Br)cc2)C1 (centres undefined),inactive
25,CNS(=O)(=O)c1cccc(C(=O)OCC(=O)c2ccc3c(c2)OCCO3)c1,inactive
26,COc1ccc(OC)c2[nH]c(=O)c(CCNC(=O)c3ccc(S(=O)(=O)N(C)C)cc3)cc12,inactive
